Where “and” joins values, the source holds several entries; their conditions need not be identical. Equal entries are not always repeated. Inconclusive results are not listed. A call without a number means that no potency is given here. Calls of active or inactive are those of the source. Unless noted, calls follow the shape of the dose curve; as a rule, active = well fitted curve in the direction sought with a large enough effect in the repeat runs; inconclusive = weak or mixed curves; inactive = no such curve, though single readings can be large; an effect the other way counts as inactive or inconclusive.
Experiments:
[1] = qHTS assay to identify small molecule agonists of the RXR signaling pathway - cell viability counter screen (AID 1159529); settings: RXR-alpha-bla HEK293T viability, CellTiter-Glo, 16 h; series mostly up to 76.8 µM; also: nearly all actives have a fitted effect of over 50% in size
How it was run: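 RXR-alpha-UAS-bla HEK 293T cells in medium with 2% charcoal-stripped FBS were preincubated 5 hr, then exposed to compounds for 16 hr at 37 C. Viability was read as CellTiter-Glo luminescence after 30 min at room temperature.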

[2] = qHTS assay to identify small molecule antagonists of the retinoid acid receptor (RAR) signaling pathway - cell viability counter screen (AID 1159551); settings: C3RL4 cells viability, ATP luminescence (CellTiter-Glo), 6 h; series mostly up to 92.4 µM; also: nearly all actives have a fitted effect of over 35% in size
How it was run: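 Luminescent ATP quantitation (CellTiter-Glo) gave cell viability in C3RL4 cells exposed to test chemicals for 6 h at 37 C alongside 1 uM final retinol.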

[3] = qHTS assay to identify small molecule antagonists of the retinoic acid receptor (RAR) signaling pathway (AID 1159552; also: nearly all actives have a fitted effect of over 50% in size); settings: C3RL4 RARE luciferase reporter, retinol-stimulated, 6 h; series mostly up to 92.4 µM
How it was run: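 RARE-luc C3RL4 cells; cpds + 1 uM (final) retinol, 6 hr, 37 C/5% CO2; luciferase reagent, 30 min RT, luminescence readout. Inhibitors of retinol-driven signal scored.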

[4] = qHTS assay to identify small molecule agonists of the retinoic acid receptor (RAR) signaling pathway (AID 1159553); settings: C3RL4 RARE luciferase reporter, agonist, 6 h; series mostly up to 73.3 µM; also: potency is read from the fitted curve at half-maximal effect
How it was run: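 Luminescence from a RARE-driven luciferase reporter in C3RL4 cells served as the read-out, measured after 30 min with detection reagent at room temperature. Compounds in DMSO were applied for 6 hr at 37 C following overnight seeding.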

[5] = qHTS assay to identify small molecule antagonists of the estrogen related receptor (ERR) signaling pathway - cell viability counter screen (AID 1224818); settings: ERR reporter cell line viability counter screen; series mostly up to 46.1 µM;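 also: viability measured after 17.5 h of compound exposure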
How it was run: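 Multiplexed counter screen to separate cytotoxic compounds from true ERR modulators. ERR cells received DMSO-dissolved compounds after a 6 h pre-incubation, were exposed 17.5 h at 37 C, then assayed with CellTiter-Fluor fluorescence.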

[6] = qHTS assay to identify small molecule antagonists of the estrogen related receptor signaling pathway with the pleiotropic PPARgamma coactivator (PGC) cell viability counter screen (AID 1224822;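 also: viability read after 17.5 h compound exposure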); settings: ERR/PGC reporter cell line viability counter screen; series mostly up to 46.1 µM
How it was run: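 Cells: PGC/ERR, 2,000/well, 1536-well format. Pre-incubation 6 h, 37 C/5% CO2. Compound exposure 17.5 h, 37 C. Detection: CellTiter-Fluor, 30 min, fluorescence.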

[7] = target: Retinoic acid receptor RXR-alpha (Homo sapiens) (UniProt P19793); test: qHTS assay to identify small molecule agonists of the RXR signaling pathway (AID 1159527; calls by dose curve; also: nearly all actives have a fitted effect of over 35% in size); settings: HEK293T RXRa-UAS-bla, beta-lactamase ratio, 16 h; series mostly up to 76.8 µM
Chain of Retinoic acid receptor RXR-alpha (Homo sapiens) (P19793 whole entry, looked up): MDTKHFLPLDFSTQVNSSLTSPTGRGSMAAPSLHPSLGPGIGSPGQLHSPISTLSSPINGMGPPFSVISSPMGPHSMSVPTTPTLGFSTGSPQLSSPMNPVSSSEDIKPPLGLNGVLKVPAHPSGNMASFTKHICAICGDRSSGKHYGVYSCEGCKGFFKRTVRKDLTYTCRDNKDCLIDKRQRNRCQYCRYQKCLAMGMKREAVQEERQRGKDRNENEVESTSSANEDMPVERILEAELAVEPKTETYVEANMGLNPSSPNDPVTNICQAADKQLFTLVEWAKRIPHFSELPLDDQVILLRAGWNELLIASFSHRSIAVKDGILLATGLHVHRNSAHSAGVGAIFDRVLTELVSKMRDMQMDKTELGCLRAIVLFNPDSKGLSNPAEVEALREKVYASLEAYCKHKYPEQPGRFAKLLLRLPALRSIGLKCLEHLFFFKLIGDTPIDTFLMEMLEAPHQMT
How it was run: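 GeneBLAzer RXR-alpha-UAS-bla HEK 293T cells in medium with 2% charcoal-stripped FBS, pre-incubated 5 hr at 37 C, then exposed to compounds 16 hr. Beta-lactamase reporter read by FRET substrate, 2 hr room temperature, 460/530 nm emission.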

[8] = qHTS assay to identify small molecule antagonists of the estrogen related receptor (ERR) signaling pathway (AID 1224819; also: nearly all actives have a fitted effect of over 50% in size; also: potency is read from the fitted curve at half-maximal effect); settings: ERR reporter cell line, luciferase inhibition; series mostly up to 46.1 µM
How it was run: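 Seed ERR cells 2,000/well; rest 6 h at 37 C/5% CO2; pin compounds in DMSO; incubate 18 h at 37 C; add One-Glo; wait 30 min at room temperature; measure luminescence.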

[9] = qHTS assay to identify small molecule agonists of the estrogen related receptor (ERR) signaling pathway (AID 1224820); settings: ERR reporter cell line, luciferase agonist mode; series mostly up to 46.1 µM
How it was run: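 Cells: ERR line from NTP, 2,000/well. Pre-incubation 6 h, 37 C/5% CO2. Compound (DMSO) pin transfer, 18 h 37 C. One-Glo, 30 min RT, luminescence.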

[10] = system: estrogen-related receptor alpha (ERRalpha) with PGC-1alpha coactivator, human; test: qHTS assay to identify small molecule antagonists of the estrogen related receptor signaling pathway with the pleiotropic PPARgamma coactivator (PGC) (AID 1224821; calls by dose curve;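 also: lower luminescence signal means antagonism of PGC/ERR signalling; nearly all actives have a fitted effect of over 50% in size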); settings: ERR/PGC reporter cell line, luciferase, antagonist mode; series mostly up to 46.1 µM
How it was run: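 Luminescent read-out (One-Glo, 30 min at room temperature) following 18 h treatment of PGC/ERR cells at 37 C with compounds delivered in DMSO. Cells had settled 6 h at 37 C/5% CO2 before dosing.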

O=c1c(-c2ccc(O)cc2)coc2cc(O)cc(O)c12
Potency [1]: inactive
outcome [2]: inactive
Potency [3]: inactive
Potency [4]: 1.9 µM (active) and 1.37 µM (active) and 2.37 µM (active)
outcome [5]: inactive
outcome [6]: inactive

CC(O)COc1ccccc1 (stereo not drawn)
Potency [7]: inactive
Potency [1]: inactive
outcome [2]: inactive
Potency [3]: inactive
Potency [4]: inactive

CC(C)Cc1ccc(C(C)C(=O)O)cc1 (stereo not drawn)
Potency [7]: inactive
Potency [1]: inactive
outcome [2]: inactive
Potency [3]: inactive
Potency [4]: inactive
outcome [5]: inactive
Potency [8]: inactive
outcome [9]: inactive
outcome [10]: inactive
outcome [6]: inactive

CC(=O)OC/C=C(C)/C=C/C=C(C)/C=C/C1=C(C)CCCC1(C)C
Potency [1]: inactive
outcome [2]: inactive

N[C@@H](Cc1c[nH]c2ccccc12)C(=O)O
Potency [7]: inactive
Potency [1]: inactive
outcome [2]: inactive
Potency [3]: inactive
Potency [4]: inactive
outcome [5]: inactive
outcome [6]: inactive

Cc1cnc(NC(=O)C2=C(O)c3ccccc3S(=O)(=O)N2C)s1
Potency [7]: inactive
Potency [1]: inactive
outcome [2]: inactive
Potency [3]: inactive
Potency [4]: inactive
outcome [5]: inactive
outcome [6]: inactive

CCN(CC)CCOC(=O)c1ccc(N)cc1
Potency [7]: inactive
Potency [1]: inactive
outcome [2]: inactive
Potency [3]: inactive
Potency [4]: inactive
outcome [5]: inactive
Potency [8]: inactive
outcome [9]: inactive
outcome [10]: inactive
outcome [6]: inactive

CC(=O)Oc1ccccc1C(=O)O
Potency [7]: inactive
Potency [1]: inactive
outcome [2]: inactive
Potency [3]: inactive
Potency [4]: inactive
outcome [5]: inactive
outcome [6]: inactive

C[C@]12C[C@H](O)[C@H]3[C@@H](CCC4=CC(=O)CC[C@@]43C)[C@@H]1CC[C@@H]2C(=O)CO
Potency [7]: inactive
Potency [1]: inactive
outcome [2]: inactive
Potency [3]: inactive
Potency [4]: inactive
outcome [5]: inactive
outcome [6]: inactive

NC(=O)N1c2ccccc2C=Cc2ccccc21
Potency [7]: inactive
Potency [1]: inactive
outcome [2]: inactive
Potency [3]: inactive
Potency [4]: inactive
outcome [5]: inactive
outcome [6]: inactive

CC(C)(C)NCC(O)c1ccc(O)c(CO)c1 (stereo not drawn)
Potency [7]: inactive
Potency [1]: inactive
outcome [2]: inactive
Potency [3]: inactive
Potency [4]: inactive
outcome [5]: inactive
outcome [6]: inactive

Cc1cccc(Nc2cc(Cl)nc(SCC(=O)O)n2)c1C
Potency [1]: inactive
outcome [2]: inactive
Potency [3]: inactive
Potency [4]: inactive

C[C@]12CC[C@@H]3c4ccc(O)cc4CC[C@H]3[C@@H]1CCC2=O
Potency [7]: inactive
Potency [1]: inactive
outcome [2]: inactive
outcome [5]: inactive
outcome [6]: inactive

Cn1cnc2c1c(=O)[nH]c(=O)n2C
Potency [7]: inactive
Potency [1]: inactive
outcome [2]: inactive
Potency [3]: inactive
Potency [4]: inactive
outcome [5]: inactive
outcome [6]: inactive

C[C@]12CC[C@@H]3c4ccc(O)cc4C[C@@H](CCCCCCCCCS(=O)CCCC(F)(F)C(F)(F)F)[C@H]3[C@@H]1CC[C@@H]2O (stereo partly drawn)
Potency [7]: inactive
Potency [1]: inactive
outcome [2]: inactive
Potency [3]: inactive
Potency [4]: inactive
outcome [5]: inactive
Potency [8]: 7.22 µM (active)
outcome [9]: inactive
outcome [6]: inactive

Oc1cccc(O)c1
Potency [1]: inactive
outcome [2]: inactive
Potency [3]: inactive
Potency [4]: inactive

CCOC(=O)C(C)(C)Oc1ccc(Cl)cc1
Potency [7]: inactive
Potency [1]: inactive
outcome [2]: inactive
outcome [5]: inactive
Potency [8]: inactive
outcome [9]: inactive
outcome [10]: inactive
outcome [6]: inactive

COc1ccccc1O
Potency [7]: inactive
Potency [1]: inactive
outcome [2]: inactive
outcome [5]: inactive
outcome [6]: inactive

NC(=O)NO
Potency [7]: inactive
Potency [1]: inactive
outcome [2]: inactive
Potency [3]: inactive
Potency [4]: inactive
outcome [5]: inactive
outcome [6]: inactive

Cc1ccc(O)c(-n2nc3ccccc3n2)c1
Potency [7]: inactive
Potency [1]: inactive
Potency [3]: inactive
Potency [4]: 1.52 µM (active) and 1.93 µM (active) and 2.98 µM (active)

COc1cc2c(c(OC)c1OC)-c1ccc(OC)c(=O)cc1[C@@H](NC(C)=O)CC2
outcome [2]: inactive
Potency [3]: inactive
Potency [4]: inactive
outcome [5]: inactive
outcome [6]: inactive

O=C(O)Cc1cccc2ccccc12
Potency [7]: inactive
Potency [1]: inactive
outcome [2]: inactive
outcome [5]: inactive
outcome [6]: inactive

From PubChem BioAssay (Tox21)
